Experiment [1] relates to SRY-box transcription factor 2 (SOX2) Protein Expression, Deisenroth Lab, SOX2 (gene 6657). Kind of experiment: CCTE_Deisenroth_DEVTOX-GLR_Endo_SOX2: CCTE's DevTox GLR-Endo Assay Evaluation of SRY-box transcription factor 2 (SOX2) Protein Expression, Deisenroth Lab (AID 2284412; active means hit-call score of the fitted dose curve at least 0.9, where 1 is the maximum). As to the method:
CCTE_Deisenroth_DEVTOX-GLR_Endo assay is a cell-based, multiplex-readout assay that uses RUES2-GLR, a human pluripotent cell line, with measurements taken at 48 hours after chemical dosing in a 384-well microplateCCTE_Deisenroth_DEVTOX-GLR_Endo_SOX2 is 1 of 4 assay components calculated from the CCTE_Deisenroth_DEVTOX-GLR_Endo assay and it measures the percentage of cells in an ectoderm state. Using a type of inducible fluorescent protein reporter, gain-of-signal activity can be used to understand changes in gene expression with fluorescent microscopy. The percentage SOX2+ cells are determined by calculating the number of SOX2+ cells divided by the cell count. To generalize the intended target to other relatable targets, this assay component is annotated to the transcription factor intended target family, where the subfamily is SRY-related HMG-box.Data from the assay component CCTE_Deisenroth_DEVTOX-GLR_Endo_SOX2 was analyzed as 1 assay endpoint. The endpoint is the percent SOX2+ cell population minus the 0.2% DMSO control in the CCTE_Deisenroth_DEVTOX-GLR_Endo assay. Furthermore, this assay endpoint can be referred to as a secondary readout, because this assay has produced multiple assay endpoints where this one serves as a measure of ectoderm differentiation.
All assay protocols are aligned to the DevTox GLR-Endo assay workflow. […]

Experiment [2] concerns SRY-box transcription factor 17 (SOX17) Protein Expression, Deisenroth Lab, SOX17 (gene 64321). Kind of experiment: CCTE_Deisenroth_DEVTOX-GLR_Endo_SOX17: CCTE's DevTox GLR-Endo Assay Evaluation of SRY-box transcription factor 17 (SOX17) Protein Expression, Deisenroth Lab (AID 2284413). In outline:
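Seed RUES2-GLR cells 24 h; start endoderm differentiation; dose at 0 and 24 h (1 nM - 200 uM, 10 points); fix at 48 h, stain nuclei, image 5 fields/well; compute SOX17+/total cells vs 0.2% DMSO.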

Results filed as inconclusive are left out. Calls of active or inactive are those of the source. How the source made its calls, unless noted: active means hit-call score of the fitted dose curve at least 0.9, where 1 is the maximum; inactive means score below 0.9.

The term AC50 denotes the concentration giving half of the maximal activity seen. Consider `NC(=O)c1ccc(N)nc1`, for which the results for the AC50 in experiment [1] and in experiment [2] were 71.1 µM (active) and 21 µM (active), respectively.
